The panel holds about 79,000 compounds, 15% with a hit somewhere; the sample as a whole holds those more often. Active and inactive are the calls of the source. Cut-off read from the data, not from the text of the source: active = growth inhibition above about 70%; inactive = the rest.
Experiments:
[1] = NCI Yeast Anticancer Drug Screen. Data for the rad52 strain (AID 147);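 note: 0% = growth of vehicle-treated control cultures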; conditions: S. cerevisiae rad52 mutant growth inhibition, hits give high values
Procedure, shortened: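 Inhibition of yeast growth, referenced to vehicle controls, was the measured output for a strain with defective DNA damage repair.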

[2] = NCI Yeast Anticancer Drug Screen. Data for the wt1 strain (AID 149);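 note: 0% = growth of vehicle-treated wt1 cultures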; conditions: S. cerevisiae wt1 strain (SPY 50644) growth inhibition, hits give high values
Procedure, shortened: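 Using yeast strain wt1, compound-induced growth inhibition was determined against vehicle-treated cultures.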

[3] = NCI Yeast Anticancer Drug Screen. Data for the rad50EPP+ strain (AID 151);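 note: 0% = growth of vehicle-treated control cultures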; conditions: S. cerevisiae rad50 mutant strain, hits give high values
Procedure, shortened: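 Genetically defined yeast (rad50EPP+, DNA damage repair alteration) is grown with compound, and inhibition of growth is expressed relative to vehicle-treated controls.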

[4] = NCI Yeast Anticancer Drug Screen. Data for the mgt1 strain (AID 153); conditions: S. cerevisiae mgt1 mutant growth inhibition, hits give high values
Procedure, shortened: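 In the mgt1 strain, test compounds were added and growth inhibition was determined relative to vehicle-treated controls.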

[5] = NCI Yeast Anticancer Drug Screen. Data for the rad50 strain (AID 155);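 note: 0% = growth of vehicle-only cultures of the same strain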; conditions: S. cerevisiae rad50 strain growth inhibition, hits give high values
Procedure, shortened: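 Relative growth inhibition (compound vs vehicle) was measured in yeast with a defined repair-gene alteration.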

[6] = NCI Yeast Anticancer Drug Screen. Data for the mec2-1 strain (AID 157); conditions: S. cerevisiae mec2-1 strain, hits give high values
Procedure, shortened: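 Each compound was tested on mec2-1 yeast, a strain altered in DNA damage repair or cell cycle control. Growth inhibition is reported relative to vehicle.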

[7] = NCI Yeast Anticancer Drug Screen. Data for the rad14 strain (AID 159);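 note: 0% = growth of vehicle-treated control cultures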; conditions: S. cerevisiae rad14 strain growth inhibition, hits give high values
Procedure, shortened: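 Screen for anticancer potential: a yeast strain altered in DNA damage repair is grown with compound, and reduced growth is quantified against vehicle controls.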

[8] = NCI Yeast Anticancer Drug Screen. Data for the sgs1 mgt1 strain (AID 161);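 note: 0% = growth of cultures given vehicle only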; conditions: S. cerevisiae sgs1 mgt1 strain, hits give high values
Procedure, shortened: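 Mutant yeast exposed to compound; growth scored against vehicle-only wells.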

[9] = NCI Yeast Anticancer Drug Screen. Data for the CLN2oe strain (AID 163);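 note: 0% = growth of vehicle-only control cultures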; conditions: S. cerevisiae CLN2oe strain, hits give high values
Procedure, shortened: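 First, the altered yeast strain was treated with each compound; second, its growth was measured; finally, inhibition was derived by comparison with vehicle controls.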

[10] = NCI Yeast Anticancer Drug Screen. Data for the cln2 rad14 strain (AID 165);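 note: 0% = growth equal to vehicle treated cultures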; conditions: S. cerevisiae cln2 rad14 strain, hits give high values
Procedure, shortened: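 Test compounds were added to cln2 rad14 yeast cultures; inhibition of growth was then determined by comparison with vehicle treatment.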

[11] = NCI Yeast Anticancer Drug Screen. Data for the bub3 strain (AID 167); conditions: S. cerevisiae bub3 mutant strain, hits give high values
Procedure, shortened: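 Screening used yeast with an engineered genetic alteration affecting cell cycle control. Compound-exposed cultures were compared with vehicle cultures, and reduced growth was taken as inhibition.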

[12] = NCI Yeast Anticancer Drug Screen. Data for the wt2 strain (AID 169);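 note: 0% = growth of vehicle-treated yeast cultures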; conditions: S. cerevisiae wt2 strain growth inhibition, hits give high values
Procedure, shortened: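 The panel's yeast strains carry defined changes in DNA repair or cell cycle genes. Each strain is grown with compound, and growth loss is scored relative to vehicle.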

[13] = NCI Yeast Anticancer Drug Screen. Data for the mlh1 strain (AID 171);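 note: 0% = growth of vehicle-treated control cultures of the same strain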; conditions: S. cerevisiae mlh1 strain growth inhibition, hits give high values
Procedure, shortened: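 Inhibition values reflect reduced yeast growth in the presence of compound, referenced to vehicle controls, using a strain chosen for its alteration in DNA repair or cell cycle control.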

[14] = NCI Yeast Anticancer Drug Screen. Data for the sgs1 strain (AID 173);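 note: 0% = growth of vehicle-only control cultures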; conditions: S. cerevisiae sgs1 mutant, hits give high values
Procedure, shortened: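 Vehicle-treated cultures served as reference for growth inhibition of a yeast strain altered in DNA damage repair or cell cycle control after compound exposure.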

[15] = NCI Yeast Anticancer Drug Screen. Data for the mlh1 rad18 strain (AID 175); conditions: S. cerevisiae mlh1 rad18 strain growth inhibition, hits give high values
Procedure, shortened: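 Inhibition values reflect reduced growth of mutant yeast versus vehicle-treated controls following compound exposure; the mutations affect DNA damage repair.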

[16] = NCI Yeast Anticancer Drug Screen. Data for the rad18 strain (AID 177); conditions: S. cerevisiae rad18 mutant growth inhibition, hits give high values
Procedure, shortened: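 Steps: expose repair-mutant yeast to compound; measure growth; express as inhibition relative to vehicle control.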

[17] = at 5.0 µM (retest, dose inferred, filed as 0.5)
[18] = at 50.0 µM (retest, dose inferred, filed as 5.0)

Measured: growth inhibition

Cc1c(Cl)ccc2c1S(=O)(=O)c1cccc(Cl)c1-2
active: [5]; [17] 100% | [5]; [18] 100% | [6]; [17] 100% | [6]; [18] 100% | [11]; at 50.0 µM 81.3% | [15]; [17] 100% | [15]; [18] 100%
inactive: [1]; at 1.2 µM 0% | [1]; at 3.7 µM 0% | [1]; at 11.0 µM -4% | [1]; at 33.0 µM -9% | [1]; at 100.0 µM -9% | [2]; at 1.2 µM -6% | [2]; at 3.7 µM -2% | [2]; at 11.0 µM -1% | [2]; at 33.0 µM -15% | [2]; at 100.0 µM -1% | [3]; at 1.2 µM -12% | [3]; at 3.7 µM 12% | [3]; at 11.0 µM 7% | [3]; at 33.0 µM -37% | [3]; at 100.0 µM -17% | [4]; at 1.2 µM -2% | [4]; at 3.7 µM 1% | [4]; at 11.0 µM 9% | [4]; at 33.0 µM -5% | [4]; at 100.0 µM -8% | [5]; at 1.2 µM -22% | [5]; at 3.7 µM -9% | [5]; at 11.0 µM -30% | [5]; at 33.0 µM -17% | [5]; at 50.0 µM 20.8% | [5]; at 100.0 µM -3% | [6]; at 1.2 µM -24% | [6]; at 3.7 µM -31% | [6]; at 11.0 µM -32% | [6]; at 33.0 µM -28% | [6]; at 50.0 µM 29.5% | [6]; at 100.0 µM -32% | [7]; at 1.2 µM 2% | [7]; at 3.7 µM 6% | [7]; at 11.0 µM 2% | [7]; at 33.0 µM 5% | [7]; at 100.0 µM 5% | [8]; [17] -13% | [8]; [18] 28% | [8]; at 50.0 µM 20.9% | [9]; at 1.2 µM -5% | [9]; at 3.7 µM 6% | [9]; at 11.0 µM 8% | [9]; at 33.0 µM -4% | [9]; at 100.0 µM -18% | [10]; [17] 31% | [10]; [18] 28% | [10]; at 50.0 µM 0.75% | [11]; at 1.2 µM -27% | [11]; at 3.7 µM -13% | [11]; [17] 18% | [11]; at 11.0 µM 1% | [11]; at 33.0 µM -10% | [11]; [18] 51% | [11]; at 100.0 µM -18% | [12]; at 1.2 µM -10% | [12]; at 3.7 µM -9% | [12]; at 11.0 µM -12% | [12]; at 33.0 µM -12% | [12]; at 100.0 µM -25% | [13]; at 1.2 µM -3% | [13]; at 3.7 µM 2% | [13]; at 11.0 µM -5% | [13]; at 33.0 µM -8% | [13]; at 100.0 µM -2% | [14]; at 1.2 µM -10% | [14]; at 3.7 µM -19% | [14]; at 11.0 µM -18% | [14]; at 33.0 µM -13% | [14]; at 100.0 µM -24% | [15]; at 50.0 µM 37.2% | [16]; at 1.2 µM -18% | [16]; at 3.7 µM 2% | [16]; at 11.0 µM 6% | [16]; at 33.0 µM -1% | [16]; at 100.0 µM 7%

From PubChem BioAssay (NCI)
